Among the data in PubChem BioAssay AID540308 (The Scripps Research Institute Molecular Screening Center, 2011) are activation values, retold here.

Each structure is given as a SMILES string. Hit rate of the full screen: of about 360,000 compounds, about 3,500 (0.97%) were called active.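 Rule for the calls: active = activation above a per-plate cutoff, the mean activation of sample wells on that plate plus 3 SD (cut at about 8% in these data); inactive = the rest.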 For the sample, actives were picked, then their nearest neighbours and some compounds at random.

This test deals with Melanocortin receptor 4 (Homo sapiens) (UniProt P32245). As to the kind of experiment: MC4R agonists recruiting beta-arrestin, primary screen, cell-based, luminescence, agonist arm of biased-ligand search (AID 540308). To be noted: U2OS MC4R beta-arrestin complementation, at 8.9 µM, stronger effect = higher value, percent of melanotan II response, DMSO zero.
Sequence of Melanocortin receptor 4 (Homo sapiens) (P32245 whole entry, looked up): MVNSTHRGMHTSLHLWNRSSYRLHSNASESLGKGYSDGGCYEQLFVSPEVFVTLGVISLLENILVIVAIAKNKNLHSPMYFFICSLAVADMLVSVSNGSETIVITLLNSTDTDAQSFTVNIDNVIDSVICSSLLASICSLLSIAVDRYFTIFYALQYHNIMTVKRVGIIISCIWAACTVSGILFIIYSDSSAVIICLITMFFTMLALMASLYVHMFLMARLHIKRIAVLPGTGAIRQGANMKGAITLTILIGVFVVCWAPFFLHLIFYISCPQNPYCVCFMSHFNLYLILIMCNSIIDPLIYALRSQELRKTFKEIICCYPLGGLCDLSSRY
Take `N/C(=N\OC(=O)N1c2ccccc2Sc2ccccc21)c1ccc(Br)cc1`: the activation was 8.26% (active).

Consider `COCOc1cccc(CN2CCC(C)(Oc3ccc(SC)cc3)C2)c1` (configuration not stated), for which the activation was 0.12% (inactive).

Consider `O=C(Nc1ccc(OCCO)cc1)c1csc([C@H]2C[C@H](O)[C@@H](CO)O2)n1`, for which the activation is 1.86% (inactive).

Take `O=C(/C=C/c1ccccc1)Nc1nnc(SCC(=O)c2ccc3ccccc3c2)s1`: the activation is -0.51% (inactive).

Regarding `Cc1cccc2sc(N(CCCN(C)C)C(=O)CCS(=O)(=O)c3ccccc3)nc12`, the activation is -2.28% (inactive).

As for `Cc1c(C(=O)N2CCN(c3ccc(F)cc3)CC2)oc2c1C(=O)CCC2`, the activation was -0.69% (inactive).

For `Cc1ccc(C(=O)Nc2c(C#N)c(C)c(C)n2Cc2ccccc2)cc1`, the activation is 0.7% (inactive).

Consider `O=C(NCc1cccnc1)c1cc(C2CCCN(C(=O)CCCc3ccccc3)C2)on1` (configuration not stated), for which the activation was 0.26% (inactive).

As for `COCCCNc1ccn2nc(-c3ccc(CC(C)C)cc3)cc2n1`, the activation was 1.85% (inactive).

In the case of `CCc1nc2c(OCC(N)=O)cccn2c1N(C)C(=O)c1ccc(OC)cc1`, the activation is -1.44% (inactive).

Consider `C#Cc1ccc(NC(=O)C2(C)CCN2C(=O)Cc2ccc(-c3ccccc3)cc2)cc1` (configuration not stated), for which the activation is 0.34% (inactive).

`O=C(NCc1cccnc1)c1ccc2nc([C@@H]3O[C@H](CO)[C@H](O)[C@H](O)[C@H]3O)[nH]c2c1`: the activation is -1.52% (inactive).

On to `COc1ccc(Cl)cc1-n1c(C)cc(C(=O)OCC(=O)N2CC(=O)Nc3ccccc32)c1C`, for which the activation was 15.3% (active).

In the case of `CC(C)(C)c1ccc(S(=O)(=O)NC(=O)C2(C)CCN2C(=O)CC2CC2)cc1` (configuration not stated), the activation is -2.01% (inactive).

For the compound `CCCc1c(C)nc2c(Br)cccc2c1Cl`, the activation is 0.46% (inactive).

As to `O=C(CSc1nc2cccc(F)c2c(=O)n1-c1ccccc1)Nc1ccc2c(c1)CCC2`, the activation was 1.04% (inactive).

As for `CC(C)Oc1c(Br)cc(Br)cc1/C=N/NC(N)=S`, the activation was 22.7% (active).

For `CC1(C(=O)NS(=O)(=O)c2ccccc2)CCN1C(=O)C1CCCCC1` (configuration not stated), the activation was -1.69% (inactive).

In the case of `COC(=O)c1sccc1NN1C(=O)c2ccccc2C1=O`, the activation is 1.29% (inactive).

`CCN(C(=O)COC(=O)c1ccc(COc2ccc3c(C)cc(=O)oc3c2)cc1)C1CCS(=O)(=O)C1` (configuration not stated): the activation is -3.78% (inactive).

Take `CCN(CC)C(=O)Oc1ccc(Br)cc1C(=O)Nc1ccc(F)c(Cl)c1`: the activation was 11.6% (active).

Consider `COc1ccc(NC(=O)C2Cc3c(-c4cccc(NC(C)=O)c4)ccnc3O2)cc1OC` (configuration not stated), for which the activation was -0.44% (inactive).

Regarding `CC1(C)CN(CCc2ccccc2)C(=O)[C@H]1CC(=O)Nc1ccc(Br)cc1`, the activation is 1.43% (inactive).

For `Cc1ccc(CNC(=O)Nc2nnc([C@H]3C[C@H](O)[C@@H](CO)O3)s2)cc1`, the activation is -0.78% (inactive).

Consider `COc1cccc(CNc2nc3cc(-c4csc5ccccc45)sc3c(=O)n2C)c1`, for which the activation was 6.53% (inactive).

For the compound `CCn1c(CNC(=O)c2ccco2)nnc1SCC(=O)Nc1cccc(F)c1`, the activation is 2.05% (inactive).

Consider `CC1CCN(C(=S)c2ccc(-c3ccc(Cl)cc3Cl)o2)CC1`, for which the activation was 2.82% (inactive).

`CNc1cncc(-c2cccc(C(=O)N3CCOCC3)c2)n1`: the activation was -2.12% (inactive).

On to `COc1cccc(OC)c1C(=O)NC(=S)Nc1ccc(N2CCOCC2)c(Cl)c1`, for which the activation was -1.34% (inactive).

On to `O=C(Nc1nnc(Cc2ccccc2)s1)c1cnccn1`, for which the activation is -0.34% (inactive).

For `CCCCOc1ccc(NC(=O)CSCC(=O)OCC)cc1`, the activation is 0.02% (inactive).

As to `CCc1ccc(CNC(=O)C2CC(=O)N(CCc3ccc(C)cc3)C2)cc1` (configuration not stated), the activation was -0.56% (inactive).

With `Cc1cccc(NC(=S)Nc2ccc(Cl)c(Cl)c2)c1`, the activation is 8.62% (active).

On to `CC(C)OC(=O)c1ccc(NCc2cc(O)ccc2O)cc1Cl`, for which the activation is -0.65% (inactive).

On to `CCOC(=O)c1c(-c2ccc(C)cc2C)csc1NC(=O)CSc1nnnn1C`, for which the activation was 14.8% (active).

Take `O=C(c1cc2cc(F)ccc2[nH]1)N1CCN(c2ccc(F)cc2)CC1`: the activation is 9.41% (active).

Consider `CCCNC(=O)C1(C)CCN(C(=O)c2ccc(F)cc2Cl)C1` (configuration not stated), for which the activation was 0.56% (inactive).

Consider `CC1(C(=O)NCC2CCOCC2)Cc2c(-c3cccc(C(N)=O)c3)ccnc2O1` (configuration not stated), for which the activation is 0.47% (inactive).

As for `O=C1/C(=C\c2ccccc2Cl)SC(=S)N1CCC(=O)N1CCCc2ccccc21`, the activation was -0.74% (inactive).

In the case of `COc1ccc(Nc2oc(-c3ccccc3Cl)nc2C#N)cc1`, the activation is 13.3% (active).

`C[C@H](NC(=O)[C@@H]1Cc2ccccc2CN1C(=O)OC(C)(C)C)C(=O)NC1CCCC1`: the activation is -3.11% (inactive).

Consider `Cc1cc(NS(=O)(=O)c2ccc(NC(=O)c3cccc(OC(F)F)c3)cc2)nc(C)n1`, for which the activation was 0.09% (inactive).

On to `COc1ccc(NC(=O)C2(C)Cc3c(-c4cccc(NC(C)=O)c4)ccnc3O2)cc1OC` (configuration not stated), for which the activation was -2.08% (inactive).

As for `COc1cc(NC(=O)c2cc(-c3ccc(F)cc3OC(C)C)n[nH]2)cc(OC)c1OC`, the activation was 3.09% (inactive).

For `Cc1ccc(-n2nc(C)c(/C=N/NC(=O)c3cccs3)c2Cl)cc1`, the activation is 20.9% (active).

Regarding `NC(=O)C1CCN(C(=O)c2cn(-c3ccccc3)nc2-c2cccnc2)CC1`, the activation is 8.8% (active).

Regarding `COc1cccc(-c2cnc3c(NC(C)=O)cc(-c4cccc(NC(C)=O)c4)cn23)c1`, the activation is 7.42% (inactive).

`COc1ccc(C(=O)n2nc(-c3ccc(Cl)cc3)nc2N)cc1OC`: the activation is 0.74% (inactive).

For `COc1cccc(-c2ccc3c(c2)N(Cc2ccccc2OC)C(=O)C(C)S3)c1` (configuration not stated), the activation was 0.04% (inactive).

On to `CC(C)Oc1ccc(CN2CCC2(C)C(=O)NCc2ccc(C(F)(F)F)cc2)cc1` (configuration not stated), for which the activation was 0.02% (inactive).

Take `O=C(Nc1sc2c(c1-c1nc3ccccc3[nH]1)CCCC2)C1CC1`: the activation was 14.1% (active).

On to `CCN(CC(=O)Nc1c(F)cccc1F)C(=O)c1ccc(S(=O)(=O)N2CCCCC2)cc1`, for which the activation is -2.71% (inactive).

For `CN(C)c1cccc(NC(=O)c2ccc(-c3ccc(F)c(F)c3)c3ccoc23)c1`, the activation was 0.91% (inactive).

`CCOC(=O)C1(C)CCCN(C(=O)c2cccc(Cl)c2)C1` (configuration not stated): the activation was 0.39% (inactive).

On to `COc1ccc(/C=C/C(=O)OCC(=O)NC2CCCCCC2)cc1OC`, for which the activation was 0.56% (inactive).

Turning to `CC(=O)Nc1cc(-c2ccccc2F)cn2c(-c3cccc(C(F)(F)F)c3)cnc12`, the activation was 22.5% (active).

`COc1cccc(CNc2nc(NCc3ccccc3OC)nc3ccsc23)c1`: the activation is -1.7% (inactive).
